# Data from PubChem BioAssay (NCI).
# Compounds without any hit were thinned out: in the full panel of roughly 83,000, 20% have a hit.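 How to read the values: 0–100, growth inhibition (40 = 60% inhibited); 0, no net growth; -100 to 0, cell death (-40 = 40% of starting cells died; -100 = all dead).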 A number with no mark means an inactive call. The source made the active and inactive calls. Rule for the calls: active = growth percent below 10; inactive = the rest.
# What was measured:
# Assay in all cases: NCI-60 one-dose screen, 48 h (100 = growth as untreated, 0 = no growth, -100 = all killed)
# Settings in all cases: 10 µM
# [1] = test system: NCI-H23 lung
# [2] = test system: NCI-H226 lung
# [3] = test system: NCI-H322M lung
# [4] = test system: HOP-62 NSCLC
# [5] = test system: NCI-H460 lung
# [6] = test system: NCI-H522 lung
# [7] = test system: A549/ATCC NSCLC
# [8] = test system: 786-0 renal
# [9] = test system: COLO 205 colon
# [10] = test system: DU-145 prostate
# [11] = test system: K-562 leukemia
# [12] = test system: MDA-MB-231 breast
# [13] = test system: RXF 393 renal
# [14] = test system: SF-268 CNS
# [15] = test system: SF-295 CNS
# [16] = test system: SF-539 CNS
# [17] = test system: UACC-257 melanoma
# [18] = test system: M14 melanoma
# [19] = test system: HCT-15 colon
# [20] = test system: MALME-3M melanoma
SMILES,growth [1],growth [2] [%],growth [3],growth [4] [%],growth [5],growth [6],growth [7],growth [8] [%],growth [9],growth [10],growth [11],growth [12],growth [13],growth [14] [%],growth [15],growth [16],growth [17] [%],growth [18],growth [19],growth [20] [%]
O=C1OCC2=C1C(c1cccc(Cl)c1)c1cc3c(cc1N2CCO)OCO3 (stereo unspecified),31.7%,23.4,42.8%,31.4,7.53% (active),-19.7% (active),27.6%,35.7,-6.41% (active),11%,15.4%,31.7%,6.21% (active),46.5,-4.59% (active),-9.08% (active),61,11%,18.5%,–
COc1ccc(/C=C/C(=O)Nc2ccc(-c3nc4ccc(F)cc4s3)cc2)cc1,86.3%,72.3,104%,109,99.1%,85.5%,94%,80.6,110%,118%,79.6%,97%,101%,112,95.5%,111%,94.9,102%,105%,–
O=[N+]([O-])c1ccc(Oc2cccnc2)c([N+](=O)[O-])c1,96.5%,89.7,94.8%,104,109%,36.3%,102%,93.2,55.5%,86.2%,16.1%,94%,63.9%,97.5,104%,75.7%,63.6,84.9%,53.1%,–
COc1cc(/C=C2\CCCC3=C2N=C2SC=NN2C3c2cc(OC)c(OC)c(OC)c2)cc(OC)c1OC (stereo unspecified),28.9%,13.6,28.4%,11.8,1.24% (active),46.5%,13.1%,32,25.7%,8.36% (active),8.28% (active),2.06% (active),21.7%,22.9,21.4%,5.9% (active),34.3,9.84% (active),6.59% (active),–
Cc1occc1-c1nnc(SCC(=O)c2ccc(NC(=O)CC(C)C)cc2)o1,110%,109,106%,99.6,108%,81.9%,87.7%,96.3,110%,109%,86.1%,105%,–,132,104%,101%,–,112%,121%,89.8
Cc1cc2ccccc2nc1-c1ccccc1F,109%,98.9,128%,94.6,107%,122%,92.4%,95.1,110%,116%,110%,112%,99%,101,107%,107%,89.6,108%,101%,–
COc1ccc(Cn2c(C(N)=O)cc3c2-c2nc(N)ncc2CCC3)cc1,106%,98.6,89.1%,100,97.7%,103%,93.7%,101,101%,99.4%,107%,88.9%,102%,96.8,98.3%,95.8%,102,96.7%,91.1%,–
COc1ccc2c(c1)-c1c(c3cc(OC)ccc3n(CCN(C)C)c1=O)C2=O,7.11% (active),22,-14.4% (active),15.3,-4.73% (active),-11.5% (active),-18.7% (active),32.3,14.7%,5.1% (active),18.6%,36.7%,25.2%,22.1,7.07% (active),37.7%,18.4,24%,21.9%,–
